Common to all, as to assay: DAPPL (digital affinity profiling via proximity ligation, sequencing); 10 mM Tris-HCl pH 7.5, 50 mM NaCl, 1 mM DTT, 4% glycerol, room temperature, 30 min; GST-TFs on glutathione beads, 16-mer random dsDNA library, 0.1% formaldehyde crosslink after washing; high values mean tight binding
The target in experiment [1] is T1, FLI1 (Homo sapiens, UniProt Q01543 1-452).
T1 sequence: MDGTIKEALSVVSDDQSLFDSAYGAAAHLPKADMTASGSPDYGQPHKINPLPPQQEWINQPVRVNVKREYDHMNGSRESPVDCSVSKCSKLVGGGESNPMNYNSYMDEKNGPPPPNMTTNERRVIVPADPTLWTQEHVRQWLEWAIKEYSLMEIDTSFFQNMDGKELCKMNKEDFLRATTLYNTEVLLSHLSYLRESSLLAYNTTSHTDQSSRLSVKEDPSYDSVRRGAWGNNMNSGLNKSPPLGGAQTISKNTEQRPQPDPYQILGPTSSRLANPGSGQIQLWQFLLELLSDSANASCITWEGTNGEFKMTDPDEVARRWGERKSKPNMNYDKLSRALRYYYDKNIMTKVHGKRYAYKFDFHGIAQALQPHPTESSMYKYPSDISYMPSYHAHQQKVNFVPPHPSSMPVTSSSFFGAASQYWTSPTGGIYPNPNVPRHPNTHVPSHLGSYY
To be noted: protein: recombinant; tags: N-terminal GST; dsDNA, one strand shown. The method in brief:
(§1)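 Sequencing on an Illumina NextSeq500 followed washing, crosslinking with 0.1% formaldehyde, proximity ligation (BsaI/T4 ligase, 1 h, 37 °C) and PCR amplification of pools that had been incubated for 30 min at room temperature with 200 nmole of a random double-stranded 16-mer DNA library in Tris/NaCl/DTT/glycerol buffer. Each pool held DNA-barcoded human transcription factors, expressed in yeast as GST fusions and captured on glutathione beads, plus a tag-only sample. Binding signal is a hexamer's read frequency for a factor divided by its frequency in the tag-only sample.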

In experiment [2] the target is T2, ELK1 (Homo sapiens, UniProt P19419 1-428).
T2 sequence: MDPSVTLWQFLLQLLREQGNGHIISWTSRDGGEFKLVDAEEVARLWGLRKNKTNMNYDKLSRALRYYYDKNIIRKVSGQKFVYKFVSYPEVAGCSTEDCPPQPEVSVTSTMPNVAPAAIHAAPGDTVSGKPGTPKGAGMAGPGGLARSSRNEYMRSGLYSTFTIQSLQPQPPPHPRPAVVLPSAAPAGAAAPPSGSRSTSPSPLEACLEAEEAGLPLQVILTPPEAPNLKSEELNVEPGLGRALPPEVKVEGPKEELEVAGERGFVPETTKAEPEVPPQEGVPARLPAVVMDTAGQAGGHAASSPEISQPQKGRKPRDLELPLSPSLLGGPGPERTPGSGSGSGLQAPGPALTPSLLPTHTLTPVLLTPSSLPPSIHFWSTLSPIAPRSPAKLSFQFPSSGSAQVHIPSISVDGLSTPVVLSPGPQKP
As to conditions: protein: recombinant; tags: N-terminal GST; dsDNA, one strand shown. The procedure, abridged: as §1

Experiment [3] has as its target T3, GABPA (Homo sapiens, UniProt Q06546 1-454).
T3 sequence: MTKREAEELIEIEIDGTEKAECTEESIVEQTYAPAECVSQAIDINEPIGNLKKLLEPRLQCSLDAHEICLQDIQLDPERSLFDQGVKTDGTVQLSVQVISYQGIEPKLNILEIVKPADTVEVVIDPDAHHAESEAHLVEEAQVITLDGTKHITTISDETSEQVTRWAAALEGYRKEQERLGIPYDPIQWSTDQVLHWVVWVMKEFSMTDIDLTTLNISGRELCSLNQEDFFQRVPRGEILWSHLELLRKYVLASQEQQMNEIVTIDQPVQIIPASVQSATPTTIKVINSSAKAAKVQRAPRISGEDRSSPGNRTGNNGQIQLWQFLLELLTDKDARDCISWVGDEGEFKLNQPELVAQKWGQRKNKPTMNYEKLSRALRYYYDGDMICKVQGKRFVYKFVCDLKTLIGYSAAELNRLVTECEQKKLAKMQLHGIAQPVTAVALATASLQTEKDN
To be noted: protein: recombinant; tags: N-terminal GST; dsDNA, one strand shown. The method in brief: as §1

The target of experiment [4] is T4, ERG (Homo sapiens, UniProt P11308 1-479).
T4 sequence: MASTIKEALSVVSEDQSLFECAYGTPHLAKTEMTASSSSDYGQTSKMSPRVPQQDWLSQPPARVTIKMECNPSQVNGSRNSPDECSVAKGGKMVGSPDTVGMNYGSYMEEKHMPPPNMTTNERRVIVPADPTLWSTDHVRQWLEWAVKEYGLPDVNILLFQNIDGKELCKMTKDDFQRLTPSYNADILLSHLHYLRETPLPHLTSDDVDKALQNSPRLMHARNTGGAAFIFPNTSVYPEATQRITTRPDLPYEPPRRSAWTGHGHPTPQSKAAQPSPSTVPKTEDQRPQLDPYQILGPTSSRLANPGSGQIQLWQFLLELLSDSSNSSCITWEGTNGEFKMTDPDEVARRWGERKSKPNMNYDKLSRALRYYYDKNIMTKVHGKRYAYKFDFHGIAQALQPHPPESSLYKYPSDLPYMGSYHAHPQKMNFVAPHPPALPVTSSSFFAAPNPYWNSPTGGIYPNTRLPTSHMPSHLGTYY
To be noted: protein: recombinant; tags: N-terminal GST; dsDNA, one strand shown. The method in brief: as §1

The target of experiment [5] is ELF1 (Homo sapiens, UniProt P32519 1-619). As to conditions: protein: recombinant; tags: N-terminal GST; dsDNA, one strand shown. The procedure, abridged:
as §1

Experiment [6] concerns the target T5, EHF (Homo sapiens, UniProt Q9NZC4 1-300).
T5 sequence: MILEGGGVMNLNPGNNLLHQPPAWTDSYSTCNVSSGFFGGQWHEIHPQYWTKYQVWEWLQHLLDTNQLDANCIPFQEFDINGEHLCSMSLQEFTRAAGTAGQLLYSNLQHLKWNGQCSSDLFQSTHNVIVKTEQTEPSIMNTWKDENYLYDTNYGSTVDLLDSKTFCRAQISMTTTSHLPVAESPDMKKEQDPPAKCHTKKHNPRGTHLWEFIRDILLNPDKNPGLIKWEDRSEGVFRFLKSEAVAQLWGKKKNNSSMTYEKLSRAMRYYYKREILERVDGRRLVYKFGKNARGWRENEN
As to conditions: protein: recombinant; tags: N-terminal GST; dsDNA, one strand shown. The method in brief:
as §1

Experiment [7] deals with SPI1 (Homo sapiens, UniProt P17947 1-270). To be noted: protein: recombinant; tags: N-terminal GST; dsDNA, one strand shown. The procedure, abridged: as §1
Experiment [8] has as its target SPIB (Homo sapiens, UniProt Q01892 1-262). As to conditions: protein: recombinant; tags: N-terminal GST; dsDNA, one strand shown. The procedure, abridged:
as §1

For experiment [9], the target named is T6, FEV (Homo sapiens, UniProt Q99581 1-238).
T6 sequence: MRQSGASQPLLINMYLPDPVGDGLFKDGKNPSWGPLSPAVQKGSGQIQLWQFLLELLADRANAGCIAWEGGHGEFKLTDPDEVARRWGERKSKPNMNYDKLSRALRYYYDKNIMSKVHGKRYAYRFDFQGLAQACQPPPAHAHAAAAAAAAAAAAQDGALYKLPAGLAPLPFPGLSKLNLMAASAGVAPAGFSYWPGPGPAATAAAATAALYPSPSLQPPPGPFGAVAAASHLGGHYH
To be noted: protein: recombinant; tags: N-terminal GST; dsDNA, one strand shown. The procedure, abridged:
as §1

The target in experiment [10] is ETV5 (Homo sapiens, UniProt P41161 1-510). As to conditions: protein: recombinant; tags: N-terminal GST; dsDNA, one strand shown. The procedure, abridged: as §1
Sequence of ETV5 (P41161 whole entry): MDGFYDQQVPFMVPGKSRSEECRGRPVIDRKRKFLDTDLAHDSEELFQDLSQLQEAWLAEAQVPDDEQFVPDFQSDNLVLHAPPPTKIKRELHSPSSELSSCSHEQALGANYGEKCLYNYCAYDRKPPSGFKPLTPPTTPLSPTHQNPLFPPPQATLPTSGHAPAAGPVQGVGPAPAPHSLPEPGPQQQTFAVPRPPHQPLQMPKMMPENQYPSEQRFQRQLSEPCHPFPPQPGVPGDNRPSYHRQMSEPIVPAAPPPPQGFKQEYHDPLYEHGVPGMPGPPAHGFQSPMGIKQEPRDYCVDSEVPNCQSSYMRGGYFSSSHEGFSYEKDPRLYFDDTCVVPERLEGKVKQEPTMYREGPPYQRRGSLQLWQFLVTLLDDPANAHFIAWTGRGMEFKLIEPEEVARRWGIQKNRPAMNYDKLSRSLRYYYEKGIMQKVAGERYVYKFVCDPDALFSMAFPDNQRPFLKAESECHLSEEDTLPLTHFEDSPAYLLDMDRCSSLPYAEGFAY
Experiment [11] addresses HSF1 (Homo sapiens, UniProt Q00613 1-529). To be noted: protein: recombinant; tags: N-terminal GST; chain copies: 3; dsDNA, one strand shown. The procedure, abridged: as §1
For experiment [12], the target named is T7, SPIC (Homo sapiens, UniProt Q8N5J4 1-248).
T7 sequence: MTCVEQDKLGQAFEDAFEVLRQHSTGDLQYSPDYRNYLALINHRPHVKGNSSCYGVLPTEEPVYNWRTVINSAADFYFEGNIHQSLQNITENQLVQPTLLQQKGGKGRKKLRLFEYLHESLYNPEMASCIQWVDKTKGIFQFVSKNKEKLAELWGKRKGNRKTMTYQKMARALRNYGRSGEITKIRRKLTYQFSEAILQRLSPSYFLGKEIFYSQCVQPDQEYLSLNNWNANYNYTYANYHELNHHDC
To be noted: protein: recombinant; tags: N-terminal GST; dsDNA, one strand shown. The method in brief: as §1

The target in experiment [13] is ELF4 (Homo sapiens, UniProt Q99607 1-663). As to conditions: protein: recombinant; tags: N-terminal GST; dsDNA, one strand shown. The procedure, abridged:
as §1

Experiment [14] concerns the target T8, ELK4 (Homo sapiens, UniProt P28324-2 1-405).
T8 sequence: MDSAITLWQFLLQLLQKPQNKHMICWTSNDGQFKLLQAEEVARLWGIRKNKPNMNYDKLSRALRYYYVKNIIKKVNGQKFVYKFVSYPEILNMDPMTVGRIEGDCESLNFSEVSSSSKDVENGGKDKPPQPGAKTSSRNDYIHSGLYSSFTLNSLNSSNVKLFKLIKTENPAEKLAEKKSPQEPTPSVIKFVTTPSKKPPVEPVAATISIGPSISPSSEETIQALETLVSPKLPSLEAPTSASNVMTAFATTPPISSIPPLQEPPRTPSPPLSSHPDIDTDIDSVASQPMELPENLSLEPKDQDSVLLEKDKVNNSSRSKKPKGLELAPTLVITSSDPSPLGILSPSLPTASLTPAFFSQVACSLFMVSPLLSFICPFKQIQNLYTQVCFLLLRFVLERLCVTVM
As to conditions: protein: recombinant; tags: N-terminal GST; dsDNA, one strand shown. The method in brief: as §1

In experiment [15] the target is T9, ETV2 (Homo sapiens, UniProt O00321 1-342).
T9 sequence: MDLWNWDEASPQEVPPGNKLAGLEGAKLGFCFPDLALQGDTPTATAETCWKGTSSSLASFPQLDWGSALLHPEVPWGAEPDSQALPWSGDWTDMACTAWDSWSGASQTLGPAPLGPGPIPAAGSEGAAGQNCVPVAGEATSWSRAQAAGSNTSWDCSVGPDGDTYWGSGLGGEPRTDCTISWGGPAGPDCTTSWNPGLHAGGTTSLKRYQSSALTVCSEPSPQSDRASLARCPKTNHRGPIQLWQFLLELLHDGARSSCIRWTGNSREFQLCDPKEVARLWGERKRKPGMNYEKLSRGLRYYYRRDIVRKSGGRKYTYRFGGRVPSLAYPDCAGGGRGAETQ
As to conditions: protein: recombinant; tags: N-terminal GST; dsDNA, one strand shown. The method in brief:
as §1

The target of experiment [16] is T10, ELF3 (Homo sapiens, UniProt P78545 1-371).
T10 sequence: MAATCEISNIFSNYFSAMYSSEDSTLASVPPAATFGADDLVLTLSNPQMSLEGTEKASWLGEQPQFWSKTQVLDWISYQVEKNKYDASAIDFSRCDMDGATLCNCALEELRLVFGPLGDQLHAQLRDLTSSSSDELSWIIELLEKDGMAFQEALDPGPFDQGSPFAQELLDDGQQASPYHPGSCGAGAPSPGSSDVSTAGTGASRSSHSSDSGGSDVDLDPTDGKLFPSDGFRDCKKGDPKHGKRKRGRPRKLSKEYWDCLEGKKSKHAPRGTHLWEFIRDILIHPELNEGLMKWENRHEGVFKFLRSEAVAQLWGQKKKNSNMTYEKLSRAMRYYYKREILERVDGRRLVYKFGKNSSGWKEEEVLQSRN
As to conditions: protein: recombinant; tags: N-terminal GST; dsDNA, one strand shown. The method in brief:
as §1

For experiment [17], the target named is CRX (Homo sapiens, UniProt O43186 1-299). To be noted: protein: recombinant; tags: N-terminal GST; dsDNA, one strand shown. The procedure, abridged: as §1
Sequence of CRX (O43186 whole entry): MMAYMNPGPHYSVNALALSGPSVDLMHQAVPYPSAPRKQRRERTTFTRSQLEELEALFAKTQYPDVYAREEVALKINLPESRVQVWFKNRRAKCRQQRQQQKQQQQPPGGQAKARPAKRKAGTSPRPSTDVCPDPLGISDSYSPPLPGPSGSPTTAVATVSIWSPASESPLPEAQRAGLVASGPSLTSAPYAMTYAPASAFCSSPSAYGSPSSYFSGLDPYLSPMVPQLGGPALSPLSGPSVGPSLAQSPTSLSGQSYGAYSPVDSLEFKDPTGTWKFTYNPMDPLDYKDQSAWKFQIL
The target of experiment [18] is ETV1 (Homo sapiens, UniProt P50549 1-477). As to conditions: protein: recombinant; tags: N-terminal GST; dsDNA, one strand shown. The procedure, abridged: as §1
Sequence of ETV1 (P50549 whole entry): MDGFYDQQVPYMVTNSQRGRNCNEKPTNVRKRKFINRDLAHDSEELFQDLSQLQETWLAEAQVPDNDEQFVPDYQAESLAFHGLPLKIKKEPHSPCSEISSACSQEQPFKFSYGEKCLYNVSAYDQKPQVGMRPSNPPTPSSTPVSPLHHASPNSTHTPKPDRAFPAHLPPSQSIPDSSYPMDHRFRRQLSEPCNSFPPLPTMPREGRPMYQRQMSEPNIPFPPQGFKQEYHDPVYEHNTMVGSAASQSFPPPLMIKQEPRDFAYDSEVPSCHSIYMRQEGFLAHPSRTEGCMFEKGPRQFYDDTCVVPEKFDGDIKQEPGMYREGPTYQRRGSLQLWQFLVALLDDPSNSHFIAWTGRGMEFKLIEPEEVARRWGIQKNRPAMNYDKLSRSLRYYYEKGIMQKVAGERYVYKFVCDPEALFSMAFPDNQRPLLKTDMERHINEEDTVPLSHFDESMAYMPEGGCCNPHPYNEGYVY

Sequence of HSF1 (Q00613 whole entry): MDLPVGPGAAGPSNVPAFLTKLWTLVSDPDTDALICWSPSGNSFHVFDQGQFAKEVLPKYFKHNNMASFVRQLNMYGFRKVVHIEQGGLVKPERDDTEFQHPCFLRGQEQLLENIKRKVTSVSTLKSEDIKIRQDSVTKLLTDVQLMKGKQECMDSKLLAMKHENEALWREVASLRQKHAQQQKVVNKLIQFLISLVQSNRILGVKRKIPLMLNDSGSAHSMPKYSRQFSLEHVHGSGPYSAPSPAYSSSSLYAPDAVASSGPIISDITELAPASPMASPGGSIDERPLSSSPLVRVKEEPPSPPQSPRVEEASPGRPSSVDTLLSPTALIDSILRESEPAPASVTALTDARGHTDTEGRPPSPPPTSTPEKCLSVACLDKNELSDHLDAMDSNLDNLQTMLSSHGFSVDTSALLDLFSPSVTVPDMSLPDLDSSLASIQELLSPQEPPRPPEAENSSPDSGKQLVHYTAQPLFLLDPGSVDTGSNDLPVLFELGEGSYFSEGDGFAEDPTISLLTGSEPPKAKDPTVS
Sequence of ELF4 (Q99607 whole entry): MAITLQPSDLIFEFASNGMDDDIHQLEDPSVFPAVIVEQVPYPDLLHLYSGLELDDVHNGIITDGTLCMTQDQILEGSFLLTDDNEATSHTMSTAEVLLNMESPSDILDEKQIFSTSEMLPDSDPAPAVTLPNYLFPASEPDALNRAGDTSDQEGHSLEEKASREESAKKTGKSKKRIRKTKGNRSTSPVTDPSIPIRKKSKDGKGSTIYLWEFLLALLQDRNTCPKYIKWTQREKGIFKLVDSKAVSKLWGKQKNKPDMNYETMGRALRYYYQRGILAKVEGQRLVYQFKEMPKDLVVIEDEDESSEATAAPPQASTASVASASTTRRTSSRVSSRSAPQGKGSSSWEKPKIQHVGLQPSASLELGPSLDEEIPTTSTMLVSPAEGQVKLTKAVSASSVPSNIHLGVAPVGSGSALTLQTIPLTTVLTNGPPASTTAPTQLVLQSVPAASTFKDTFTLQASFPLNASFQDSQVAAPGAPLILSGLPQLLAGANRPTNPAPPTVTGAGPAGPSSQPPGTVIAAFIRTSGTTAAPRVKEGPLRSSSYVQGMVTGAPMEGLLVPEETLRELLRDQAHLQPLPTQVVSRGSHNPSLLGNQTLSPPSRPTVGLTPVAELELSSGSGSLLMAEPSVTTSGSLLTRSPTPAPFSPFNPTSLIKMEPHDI
Sequence of ELF1 (P32519 whole entry): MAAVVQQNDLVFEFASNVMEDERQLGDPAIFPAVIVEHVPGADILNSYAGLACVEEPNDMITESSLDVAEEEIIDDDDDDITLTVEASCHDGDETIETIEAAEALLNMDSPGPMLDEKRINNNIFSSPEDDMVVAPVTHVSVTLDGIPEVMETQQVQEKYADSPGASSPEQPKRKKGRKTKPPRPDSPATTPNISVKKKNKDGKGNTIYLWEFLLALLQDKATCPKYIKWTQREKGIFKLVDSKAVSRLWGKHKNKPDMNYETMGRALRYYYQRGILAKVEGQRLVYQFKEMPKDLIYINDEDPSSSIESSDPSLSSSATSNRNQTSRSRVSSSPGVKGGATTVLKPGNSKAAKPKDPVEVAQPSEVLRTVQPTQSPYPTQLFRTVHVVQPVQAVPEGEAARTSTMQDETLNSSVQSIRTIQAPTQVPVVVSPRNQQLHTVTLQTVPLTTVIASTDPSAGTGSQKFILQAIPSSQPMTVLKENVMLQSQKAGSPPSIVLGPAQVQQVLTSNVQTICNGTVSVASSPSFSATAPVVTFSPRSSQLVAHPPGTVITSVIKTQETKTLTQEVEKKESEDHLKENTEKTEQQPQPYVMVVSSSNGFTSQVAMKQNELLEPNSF
Sequence of SPIB (Q01892 whole entry): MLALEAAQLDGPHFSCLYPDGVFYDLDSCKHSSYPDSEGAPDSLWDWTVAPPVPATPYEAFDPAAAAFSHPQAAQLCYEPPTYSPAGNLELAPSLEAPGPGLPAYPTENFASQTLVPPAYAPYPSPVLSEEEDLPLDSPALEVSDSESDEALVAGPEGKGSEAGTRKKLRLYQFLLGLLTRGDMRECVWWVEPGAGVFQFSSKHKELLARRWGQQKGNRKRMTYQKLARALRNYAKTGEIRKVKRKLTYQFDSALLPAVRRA

As for TATTCG, the binding signal was 1.11 fold enrichment (6-mer frequency, TF over GST control) in [1]; 1.11 fold enrichment (6-mer frequency, TF over GST control) in experiment [2]; 1.2 fold enrichment (6-mer frequency, TF over GST control) in experiment [3]; 1.14 fold enrichment (6-mer frequency, TF over GST control) in experiment [4]; 1.14 fold enrichment (6-mer frequency, TF over GST control) in [5]; 1.11 fold enrichment (6-mer frequency, TF over GST control) in experiment [6]. The binding signal in [7] was 1.18 fold enrichment (6-mer frequency, TF over GST control); in [8], 1.16 fold enrichment (6-mer frequency, TF over GST control); in experiment [9] it was 1.06 fold enrichment (6-mer frequency, TF over GST control); in experiment [10], 1.11 fold enrichment (6-mer frequency, TF over GST control); in [11] it was 1.64 fold enrichment (6-mer frequency, TF over GST control); in experiment [12] it was 1.17 fold enrichment (6-mer frequency, TF over GST control). Moreover, the binding signal in [13] is 1.17 fold enrichment (6-mer frequency, TF over GST control); in experiment [14], 1.22 fold enrichment (6-mer frequency, TF over GST control); in [15], 1.24 fold enrichment (6-mer frequency, TF over GST control); in [16] it was 1.35 fold enrichment (6-mer frequency, TF over GST control); in experiment [17], 1.43 fold enrichment (6-mer frequency, TF over GST control); in [18] it was 1.05 fold enrichment (6-mer frequency, TF over GST control).

The values above are taken from PMC7862700, “An all-to-all approach to the identification of sequence-specific readers for epigenetic DNA modifications on cytosine”.
